Consider 13 compounds from PubChem BioAssay (EPA / NIEHS).

The nature of assay [1]: TOX21_p53_BLA_p2_viability: Viability Assessment in the Tox21 HCT-116 p53 Agonism Beta-lactamase Assay, Phase 2 (AID 2283591).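 Note: compound exposure lasted 16 h at 37 °C; actives lower the ATP signal meaning cytotoxicity.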 In outline:
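HCT116 p53-bla cells, 4000/well, dosed after 5 h plating (217-fold dilution of DMSO stocks) and incubated 16 h at 37C. Viability taken as cellular ATP by CellTiter-Glo luminescence after 30 min RT; signal loss marks cytotoxicity.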

In assay [2] the target is Cellular tumor antigen p53 (Homo sapiens) (UniProt P04637). Description: TOX21_p53_BLA_p2_ratio: Tox21 HCT-116 p53 Agonism Beta-lactamase Assay, Ratio, Phase 2 (AID 2283592). In outline:
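Cleaved-to-uncleaved substrate ratio (460 vs 530 nm) measured in HCT116 cells with an inducible beta-lactamase reporter linked to p53 activity. Compounds incubated 16 h at 37C before 2 h room-temperature CCF4-AM loading.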

The target is the same in assay [3]. Nature of the assay: TOX21_p53_BLA_p3_ratio: Tox21 HCT-116 p53 Agonism Beta-lactamase Assay, Ratio, Phase 3 (AID 2283596). In outline: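 Cells were seeded at 4000/well, rested 5 h at 37C, then dosed with DMSO compound solutions (217-fold dilution) for 16 h. CCF4-AM substrate was loaded for 2 h at room temperature, and the 460/530 nm emission ratio was fitted for gain of signal versus DMSO.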

The nature of assay [4]: TOX21_p53_BLA_p4_viability: Viability Assessment in the Tox21 HCT-116 p53 Agonism Beta-lactamase Assay, Phase 4 (AID 2283597).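 Note: hits lower the luminescence signal meaning cytotoxicity.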 In outline:
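Viability is taken as cellular ATP: after 16 h compound exposure of HCT116 cells and a 2 h room-temperature CCF4-AM substrate step, CellTiter-Glo reagent is added and luminescence is measured 30 min later.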

Assay [5] concerns the target Cellular tumor antigen p53 (Homo sapiens) (UniProt P04637). Nature of the assay: TOX21_p53_BLA_p5_ratio: Tox21 HCT-116 p53 Agonism Beta-lactamase Assay, Ratio, Phase 5 (AID 2283599). In outline: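 HCT-116 p53-bla cells (4000/well) plated 5 h, dosed with compound (217-fold DMSO dilution) for 16 h at 37 C; CCF4-AM substrate 2 h at room temperature. Activity is the 460/530 nm emission ratio (405 nm excitation), fitted in gain-of-signal direction versus DMSO.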

For assay [6] the target is unchanged. Nature of the assay: TOX21_p53_BLA_p4_ratio: Tox21 HCT-116 p53 Agonism Beta-lactamase Assay, Ratio, Phase 4 (AID 2283601). In outline:
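HCT-116 p53 beta-lactamase reporter cells (4000/well) preincubated 5 h, then compound (217-fold dilution of DMSO stock) for 16 h at 37C. CCF4-AM substrate added 2 h at room temperature; 460/530 nm emission ratio fitted upward versus DMSO.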

Assay [7] in a line: TOX21_p53_BLA_p5_viability: Viability Assessment in the Tox21 HCT-116 p53 Agonism Beta-lactamase Assay, Phase 5 (AID 2283600). In outline: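 Viability is taken from cellular ATP content, measured by luciferase luminescence in the same wells after the beta-lactamase ratio read. Cells are seeded at 4000 per well and exposed to DMSO-dissolved compounds, diluted 217-fold, for 16 h.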

Assay [8] can be described thus: CCTE_Deisenroth_DEVTOX-GLR_legacy_CellCount: (Legacy) Viability Assessment in CCTE's DevTox GLR-Endo Assay, Deisenroth Lab (AID 2284331; active = hit-call score of the fitted dose curve at least 0.9, where 1 is the maximum; inactive = score below 0.9). The following applies: actives raise or lower the signal. In outline:
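RUES2-GLR human pluripotent cells were seeded 24 h, then differentiated 48 h with two compound doses at 24 h intervals (10-point, 1 nM - 200 uM). Fixed nuclei were imaged and counted; bidirectional fitting versus 0.2% DMSO.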

For assay [9], the system named is SRY-box transcription factor 17 (SOX17) Protein Expression, Deisenroth Lab, SOX17 (gene 64321). Nature of the assay: CCTE_Deisenroth_DEVTOX-GLR_legacy_Sox17: (Legacy) CCTE's DevTox GLR-Endo Assay Evaluation of SRY-box transcription factor 17 (SOX17) Protein Expression, Deisenroth Lab (AID 2284341; active = hit-call score of the fitted dose curve at least 0.9, where 1 is the maximum; inactive = score below 0.9). The following applies: actives raise or lower the signal. In outline: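 Percent SOX17-positive cells, scored by high-content imaging as mean intensity exceeding pluripotent-control median by 5x BMAD, divided by cell count. Human RUES2-GLR endoderm differentiation, 48 h, two exposures 24 h apart, 1 nM–200 uM; DMSO-referenced bidirectional fitting.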

Assay [10] deals with SRY-box transcription factor 2 (SOX2) Protein Expression, Deisenroth Lab, SOX2 (gene 6657). Nature of the assay: CCTE_Deisenroth_DEVTOX-GLR_legacy_Sox2: (Legacy) CCTE's DevTox GLR-Endo Assay Evaluation of SRY-box transcription factor 2 (SOX2) Protein Expression, Deisenroth Lab (AID 2284346; active = hit-call score of the fitted dose curve at least 0.9, where 1 is the maximum; inactive = score below 0.9). In outline:
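Read-out: fraction of Sox2+ cells by high-content fluorescence imaging of fixed RUES2-GLR cells after 48 h differentiation with two 24 h-spaced exposures. Positivity cutoff 5x BMAD above endoderm control median; 0.2% DMSO median subtracted.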

Assay [11] deals with SRY-box transcription factor 17 (SOX17) Protein Expression, Deisenroth Lab, SOX17 (gene 64321). Nature of the assay: CCTE_Deisenroth_DEVTOX-GLR_Endo_SOX17: CCTE's DevTox GLR-Endo Assay Evaluation of SRY-box transcription factor 17 (SOX17) Protein Expression, Deisenroth Lab (AID 2284413; active = hit-call score of the fitted dose curve at least 0.9, where 1 is the maximum; inactive = score below 0.9). In outline: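 Human RUES2-GLR cells carrying an inducible fluorescent reporter are differentiated in defined media for 48 h and dosed twice, 24 h apart. After fixation and nuclear staining, imaging yields SOX17+ cell percentage relative to 0.2% DMSO-treated differentiated cells.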

In assay [12] the test system is Brachyury (BRA) Protein Expression, TBXT (gene 6862). Description: CCTE_Deisenroth_DEVTOX-GLR_Endo_BRA: CCTE's DevTox GLR-Endo Assay Evaluation of Brachyury (BRA) Protein Expression, Deisenroth Lab (AID 2284417; active = hit-call score of the fitted dose curve at least 0.9, where 1 is the maximum; inactive = score below 0.9). In outline:
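Endpoint is the fraction of BRA reporter-positive cells over total nuclei, corrected by subtracting the 0.2% DMSO value. Chemicals (1 nM - 200 uM, 10 points) were dosed twice during 48 h differentiation of RUES2-GLR cells, read by imaging.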

A short description of assay [13]: CCTE_Deisenroth_DEVTOX-GLR_Endo_CellCount: Viability Assessment in CCTE's DevTox GLR-Endo Assay, Deisenroth Lab (AID 2284420; active = hit-call score of the fitted dose curve at least 0.9, where 1 is the maximum; inactive = score below 0.9). In outline:
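Viability in differentiating RUES2-GLR cultures is scored by fluorescent nuclear counts after 48 h and two 24-hourly chemical treatments, as percent change from the 0.2% DMSO control.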

Assay [14] relates to SRY-box transcription factor 17 (SOX17) Protein Expression, Deisenroth Lab, SOX17 (gene 64321). Nature of the assay: CCTE_Deisenroth_DEVTOX-GLR_Pluri_SOX17: CCTE's DevTox GLR-Pluri Assay Evaluation of SRY-box transcription factor 17 (SOX17) Protein Expression, Deisenroth Lab (AID 2284427). In outline: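 Seed cells 24 h; differentiate 48 h, dosing at 0 and 24 h (1 nM - 200 uM); fix, stain nuclei, image 5 fields per well; count SOX17+ cells over total cells and subtract 0.2% DMSO control.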

Assay [15] is described as follows: CCTE_Deisenroth_DEVTOX-GLR_Pluri_CellCount: Viability Assessment in CCTE's DevTox GLR-Pluri Assay Evaluation of Total Cell Counts, Deisenroth Lab (AID 2284430; active = hit-call score of the fitted dose curve at least 0.9, where 1 is the maximum; inactive = score below 0.9). In outline:
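Cytotoxicity readout: fluorescent nuclei counts by high-content imaging, expressed as percent change relative to 0.2% DMSO. Human RUES2-GLR pluripotent line differentiated 48 h, dosed twice at 24-h intervals across 1 nM - 200 uM (10 points).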

Results filed as inconclusive are left out. Active and inactive are the calls of the source. Rule for the calls, unless noted: active = hit-call score of the fitted dose curve at least 0.9, where 1 is the maximum; inconclusive = response in the unintended direction; inactive = score below 0.9.

Cellular tumor antigen p53 (Homo sapiens), sequence (P04637 whole entry, looked up): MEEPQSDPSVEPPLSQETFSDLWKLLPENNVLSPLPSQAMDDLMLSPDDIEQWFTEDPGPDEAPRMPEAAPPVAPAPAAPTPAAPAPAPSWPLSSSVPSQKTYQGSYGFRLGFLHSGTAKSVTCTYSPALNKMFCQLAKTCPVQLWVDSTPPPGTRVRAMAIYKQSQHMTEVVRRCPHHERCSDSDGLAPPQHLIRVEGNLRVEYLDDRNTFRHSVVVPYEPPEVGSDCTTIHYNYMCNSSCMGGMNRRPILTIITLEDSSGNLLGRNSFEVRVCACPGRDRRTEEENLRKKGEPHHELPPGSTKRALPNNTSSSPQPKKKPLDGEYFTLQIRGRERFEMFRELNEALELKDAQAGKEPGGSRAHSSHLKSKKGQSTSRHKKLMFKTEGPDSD

Regarding `CN1[C@@H]2CC[C@H]1CC(NC(=O)n1c(=O)[nH]c3ccccc31)C2` (some centres undefined), the compound was called inactive in assay [1], in assay [2], in assay [3], in assay [4], in assay [5] and in [6].

Consider `CCCCC1C(=O)N(c2ccccc2)N(c2ccc(O)cc2)C1=O` (centres undefined), for which the AC50 is 19 µM (active) in assay [1], 15.8 µM (active) in [2], 17 µM (active) in [4] and 15.4 µM (active) in assay [5]. In addition, the result in [3], in [7] and in assay [6] was inactive.

For the compound `CS(=O)(=O)c1ccc([C@@H](O)[C@@H](CO)NC(=O)C(Cl)Cl)cc1`, the result in assay [1], in assay [2], in assay [3], in assay [4], in [5] and in assay [7] was inactive. Also, the result in assay [6] was inactive.

Regarding `CNCC[C@@H](Oc1ccccc1C)c1ccccc1`, the outcome in assay [1], in assay [2], in assay [3], in [4], in [5] and in assay [6] was inactive.

On to `O=c1[nH]c(=O)n([C@H]2C[C@H](O)[C@@H](CO)O2)cc1Br`, for which the result in assay [1], in [2], in assay [3], in [4], in [5] and in assay [7] was inactive. The result in assay [6] and in assay [14] was inactive. The AC50 in [8] is 10.2 µM (active); in [9], 0.857 µM (active); in assay [10], 14.4 µM (active); in [11], 0.657 µM (active); in assay [12] it was 32.8 µM (active); in assay [13], 10.2 µM (active). For the same compound, the AC50 in assay [15] is 23.7 µM (active).

In the case of `CC1=CC(=O)CC(C)(C)C1=O`, the result in [1], in assay [2], in assay [3], in assay [4], in assay [5] and in assay [7] was inactive. The outcome in assay [6] was inactive.

For `CCc1ccc2c(c1)N(CC(C)CN(C)C)c1ccccc1S2` (centres undefined), the results for the AC50 in [1] and in assay [4] were 38.7 µM (active) and 36.2 µM (active), respectively. Besides, the result in assay [2], in [3], in assay [5], in assay [7] and in assay [6] was inactive.

On to `CO`, for which the result in assay [1], in assay [2], in assay [3], in assay [4], in assay [5] and in [6] was inactive.

On to `CC(=O)N/N=C/c1ccc([N+](=O)[O-])o1`, for which the outcome in assay [1], in [3] and in [7] was inactive. Further, the AC50 was 42.3 µM (active) in assay [2], 40.9 µM (active) in assay [4], 34.9 µM (active) in assay [5] and 41.3 µM (active) in assay [6].

Regarding `O=S(=O)(O)C(F)(F)F`, the outcome in assay [1], in assay [2], in assay [3], in assay [4], in assay [5] and in assay [7] was inactive. For the same compound, in [6], the result was inactive.

With `NCCNCCO`, the outcome in assay [1], in [2], in [3], in assay [4], in assay [5] and in assay [6] was inactive.

Consider `CC(Cl)C(Cl)Cl` (centres undefined), for which the call in assay [1], in assay [2], in assay [3], in [4], in assay [5] and in [7] was inactive. In [6], the result was inactive.

Regarding `CC(NNC(=O)c1ccccc1)c1ccccc1` (centres undefined), the call in assay [1], in [2], in assay [3], in assay [4], in [5] and in assay [6] was inactive.

One may read the AC50 as the midpoint of the concentration-response curve, whichever way the signal moves.
